Measurements from PubChem BioAssay AID1159580 (chemical genetic matrix, 2015).
Out of some 5,500 compounds screened, about 2,000 (36%) were called active. Inconclusive results (about 18%) are left out. Rule as the data show it: active = normalized growth mostly below about 0.91 (no sharp cut-off); inconclusive = no clear call, values can overlap the other calls; inactive = mostly above about 0.92. Some of the results follow.

Assay: chemical genetic growth profiling, strain panel (AID 1159580);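 also: tested at 20 µM; growth read once vehicle control cultures reached saturation at 30 °C; 1 = growth at the plate median or of vehicle wells; lower values mean less growth of the strain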
Settings: S. cerevisiae deletion strains, growth OD

Measured: normalized growth

COc1cc(C(=O)OCCCN2CCCN(CCCOC(=O)c3cc(OC)c(OC)c(OC)c3)CC2)cc(OC)c1OC
inactive: locus YAL040C, strain CLN3, stronger effect = lower value 0.967 | locus YCL061C, strain MRC1 (second series), stronger effect = lower value 1.01 | locus YDR150W, strain NUM1, stronger effect = lower value 0.998 | locus YDR363W, strain ESC2, stronger effect = lower value 1.03 | locus YER002W, strain NOP16, stronger effect = lower value 1.03 | locus YMR307W, strain GAS1, stronger effect = lower value 1.01 | locus YNL175C, strain NOP13, stronger effect = lower value 1.01 | locus YNL197C, strain WHI3, stronger effect = lower value 1 | locus YNL224C, strain SQS1, stronger effect = lower value 1.01 | locus YOR083W, strain WHI5 (second series), stronger effect = lower value 0.972 | locus YPL055C, strain LGE1, stronger effect = lower value 1.02
